Activity calls are given as the source filed them. The calls were made as follows: active = hit-call score of the fitted dose curve at least 0.9, where 1 is the maximum; inactive = score below 0.9.

Read-out in one assay: CYP3A5 (gene 1577)
Kind of assay: LTEA_HepaRG_CYP3A5: Life Technologies and Expression Analysis (LTEA) Assay for CYP3A5 using HepaRG (AID 2283493). The settings on record: mRNA level, 48 h; actives raise or lower the signal. In short, it runs like this:
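HepaRG cells, plated 48 h then in serum-free induction medium, dosed in duplicate for 48 h with eight half-log concentrations up to 100 uM in 0.5% DMSO. Gene mRNA by Fluidigm TaqMan qRT-PCR, normalized to ACTB, GAPDH, POLR2A.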
Regarding `O=C(O)C1(c2ccc3c(c2)OC[C@H](Cc2ccc(-c4ccccc4)cc2)[C@H]3O)CCCC1`, the AC50 (usually the midpoint of the concentration-response curve, whichever way the signal moves) is 77 µM (active).

For the molecule `CC(C)(C)c1ccccc1O`, the result was inactive.

For `CC(C)O.CC(C)O.OCCN(CCO)CCO.OCCN(CCO)CCO.[Ti]`, the molecule was called inactive.

In the case of `CN(C)C(=S)S`, the result was inactive.

As for `CCCCCCCCCCCCc1cccc(S(=O)(=O)O)c1`, the result was inactive.

As for `Cc1cc(C)cc(C)c1`, the molecule was called inactive.

Regarding `N#Cc1cccnc1`, the outcome was inactive.

`COc1ccccc1N`: the molecule was classed as inactive.

Regarding `Clc1cccc(Cl)c1Cl`, the call was inactive.

On to `Oc1cc(Cl)c(Cl)cc1Cl`, for which the outcome was inactive.

For the molecule `O=C(N[C@H]1CN2CCC1CC2)c1ccc2c(c1)OCCO2`, the call was inactive.

Consider `OCCN(CCO)CCO`, for which the molecule was called inactive.

On to `Clc1cccc(Cl)c1`, for which the molecule was called inactive.

Read-out in another assay: Fatty Acid-Binding Protein 1 (FABP1), FABP1 (gene 2168)
Kind of assay: LTEA_HepaRG_FABP1: Life Technologies and Expression Analysis (LTEA) Assay for Fatty Acid-Binding Protein 1 (FABP1) using HepaRG (AID 2283494). The settings on record: mRNA level, 48 h; actives raise or lower the signal. In short, it runs like this:
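HepaRG, 48 h post-plating switched to serum-free induction medium, then dosed 48 h (duplicate, 8 pts, ≤100 uM, 0.5% DMSO). RNA → Fluidigm TaqMan qRT-PCR, FABP1 normed to ACTB/GAPDH/POLR2A. Bidirectional curve fit vs DMSO.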
Turning to `Oc1c(Cl)cc(Cl)cc1Cl`, the molecule was called inactive.

For the molecule `O=C(O)C1(c2ccc3c(c2)OC[C@H](Cc2ccc(-c4ccccc4)cc2)[C@H]3O)CCCC1`, the AC50 is 83.9 µM (active).

As for `CC(C)(C)c1ccccc1O`, the outcome was inactive.

Take `CC(C)O.CC(C)O.OCCN(CCO)CCO.OCCN(CCO)CCO.[Ti]`: the call was inactive.

For `CN(C)C(=S)S`, the call was inactive.

As to `CCCCCCCCCCCCc1cccc(S(=O)(=O)O)c1`, the outcome was inactive.

Consider `Cc1cc(C)cc(C)c1`, for which the molecule was classed as inactive.

With `N#Cc1cccnc1`, the call was inactive.

As to `COc1ccccc1N`, the molecule was called inactive.

Consider `Clc1cccc(Cl)c1Cl`, for which the molecule was called inactive.

As to `Oc1cc(Cl)c(Cl)cc1Cl`, the molecule was classed as inactive.

As to `O=C(N[C@H]1CN2CCC1CC2)c1ccc2c(c1)OCCO2`, the outcome was inactive.

`OCCN(CCO)CCO`: the result was inactive.

With `Clc1cccc(Cl)c1`, the molecule was called inactive.

Read-out in another assay: Cytochrome P450 7A1 (Homo sapiens) (UniProt P22680)
Kind of assay: LTEA_HepaRG_CYP7A1: Life Technologies and Expression Analysis (LTEA) Assay for Cytochrome P450 7A1 (CYP7A1) using HepaRG (AID 2283496). Conditions: mRNA level, 48 h; actives raise or lower the signal. The essentials: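 HepaRG cells plated 48 h, then switched to serum-free induction medium and exposed in duplicate for 48 h to 8-point half-log series from 100 uM in 0.5% DMSO. CYP7A1 mRNA by qRT-PCR (TaqMan), normalized to ACTB/GAPDH/POLR2A; bidirectional fit versus DMSO.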
For the molecule `O=C(O)C1(c2ccc3c(c2)OC[C@H](Cc2ccc(-c4ccccc4)cc2)[C@H]3O)CCCC1`, the call was inactive.

As for `CC(C)(C)c1ccccc1O`, the result was inactive.

For the molecule `CC(C)O.CC(C)O.OCCN(CCO)CCO.OCCN(CCO)CCO.[Ti]`, the call was inactive.

For the molecule `CCCCCCCCCCCCc1cccc(S(=O)(=O)O)c1`, the molecule was classed as inactive.

As for `Cc1cc(C)cc(C)c1`, the molecule was called inactive.

Take `N#Cc1cccnc1`: the result was inactive.

As to `COc1ccccc1N`, the outcome was inactive.

On to `Clc1cccc(Cl)c1Cl`, for which the molecule was called inactive.

Consider `Oc1cc(Cl)c(Cl)cc1Cl`, for which the outcome was inactive.

`O=C(N[C@H]1CN2CCC1CC2)c1ccc2c(c1)OCCO2`: the result was inactive.

For the molecule `OCCN(CCO)CCO`, the outcome was inactive.

As to `Clc1cccc(Cl)c1`, the result was inactive.

Read-out in a further assay: Glutathione S-Transferase (GSTA2), GSTA2 (gene 2939)
Kind of assay: LTEA_HepaRG_GSTA2: Life Technologies and Expression Analysis (LTEA) Assay for Glutathione S-Transferase (GSTA2) using HepaRG (AID 2283497). Conditions: mRNA level, 48 h; actives raise or lower the signal. In short, it runs like this: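 HepaRG, 48 h dosing, 8-pt half-log CRC from 100 uM, 0.5% DMSO vehicle, n=2; RNA → Fluidigm TaqMan qRT-PCR; GSTA2 vs ACTB/GAPDH/POLR2A; gain/loss fit vs DMSO.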
As to `Oc1c(Cl)cc(Cl)cc1Cl`, the molecule was classed as inactive.

As to `O=C(O)C1(c2ccc3c(c2)OC[C@H](Cc2ccc(-c4ccccc4)cc2)[C@H]3O)CCCC1`, the concentration at half-maximal activity (AC50) was 80.1 µM (active).

As to `CC(C)(C)c1ccccc1O`, the call was inactive.

Consider `CC(C)O.CC(C)O.OCCN(CCO)CCO.OCCN(CCO)CCO.[Ti]`, for which the molecule was called inactive.

As to `CN(C)C(=S)S`, the molecule was classed as inactive.

With `CCCCCCCCCCCCc1cccc(S(=O)(=O)O)c1`, the outcome was inactive.

As for `Cc1cc(C)cc(C)c1`, the result was inactive.

As for `N#Cc1cccnc1`, the molecule was classed as inactive.

Take `COc1ccccc1N`: the outcome was inactive.

Regarding `Clc1cccc(Cl)c1Cl`, the molecule was classed as inactive.

In the case of `Oc1cc(Cl)c(Cl)cc1Cl`, the result was inactive.

`O=C(N[C@H]1CN2CCC1CC2)c1ccc2c(c1)OCCO2`: the molecule was classed as inactive.

On to `OCCN(CCO)CCO`, for which the result was inactive.

For `Clc1cccc(Cl)c1`, the molecule was called inactive.

Read-out in the next assay: growth arrest and DNA damage 45 (GADD45G), GADD45G (gene 10912)
Kind of assay: LTEA_HepaRG_GADD45G: Life Technologies and Expression Analysis (LTEA) Assay for growth arrest and DNA damage 45 (GADD45G) using HepaRG (AID 2283499). Conditions: mRNA level, 48 h; actives raise or lower the signal. The essentials:
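Concentration-response in HepaRG: 48 h dosing, 0.5% DMSO, highest level 100 uM. GADD45G expression by qRT-PCR, normalised to endogenous controls; bidirectional fit to DMSO.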
For the molecule `Oc1c(Cl)cc(Cl)cc1Cl`, the result was inactive.

For the molecule `O=C(O)C1(c2ccc3c(c2)OC[C@H](Cc2ccc(-c4ccccc4)cc2)[C@H]3O)CCCC1`, the molecule was classed as inactive.

For the molecule `CC(C)(C)c1ccccc1O`, the molecule was classed as inactive.

Regarding `CC(C)O.CC(C)O.OCCN(CCO)CCO.OCCN(CCO)CCO.[Ti]`, the call was inactive.

`CN(C)C(=S)S`: the result was inactive.

`CCCCCCCCCCCCc1cccc(S(=O)(=O)O)c1`: the call was inactive.

Regarding `Cc1cc(C)cc(C)c1`, the molecule was classed as inactive.

Consider `N#Cc1cccnc1`, for which the molecule was called inactive.

`COc1ccccc1N`: the call was inactive.

Take `Clc1cccc(Cl)c1Cl`: the molecule was classed as inactive.

`Oc1cc(Cl)c(Cl)cc1Cl`: the outcome was inactive.

As for `O=C(N[C@H]1CN2CCC1CC2)c1ccc2c(c1)OCCO2`, the molecule was classed as inactive.

For the molecule `OCCN(CCO)CCO`, the call was inactive.

As for `Clc1cccc(Cl)c1`, the result was inactive.

Read-out in the next assay: Glutamate-cysteine ligase regulatory (GCLM), GCLM (gene 2730)
Kind of assay: LTEA_HepaRG_GCLM: Life Technologies and Expression Analysis (LTEA) Assay for Glutamate-cysteine ligase regulatory (GCLM) using HepaRG (AID 2283500). The settings on record: mRNA level, 48 h; actives raise or lower the signal. In short, it runs like this: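 Differentiated HepaRG cells exposed 48 h in serum-free induction medium to eight half-log concentrations up to 100 uM (0.5% DMSO). GCLM mRNA by TaqMan qRT-PCR, normalized to ACTB, GAPDH and POLR2A; bidirectional fit versus DMSO.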
With `Oc1c(Cl)cc(Cl)cc1Cl`, the call was inactive.

For `O=C(O)C1(c2ccc3c(c2)OC[C@H](Cc2ccc(-c4ccccc4)cc2)[C@H]3O)CCCC1`, the result was inactive.

`CC(C)(C)c1ccccc1O`: the outcome was inactive.

Regarding `CC(C)O.CC(C)O.OCCN(CCO)CCO.OCCN(CCO)CCO.[Ti]`, the call was inactive.

As to `CN(C)C(=S)S`, the result was inactive.

Regarding `CCCCCCCCCCCCc1cccc(S(=O)(=O)O)c1`, the molecule was called inactive.

Turning to `Cc1cc(C)cc(C)c1`, the outcome was inactive.

Consider `N#Cc1cccnc1`, for which the molecule was classed as inactive.

Take `COc1ccccc1N`: the molecule was classed as inactive.

Regarding `Clc1cccc(Cl)c1Cl`, the result was inactive.

On to `Oc1cc(Cl)c(Cl)cc1Cl`, for which the call was inactive.

As for `O=C(N[C@H]1CN2CCC1CC2)c1ccc2c(c1)OCCO2`, the AC50 was 0.112 µM (active).

Regarding `OCCN(CCO)CCO`, the result was inactive.

As for `Clc1cccc(Cl)c1`, the molecule was classed as inactive.

Read-out in another assay: Glutathione S-transferase M3 (GSTM3), GSTM3 (gene 2947)
Kind of assay: LTEA_HepaRG_GSTM3: Life Technologies and Expression Analysis (LTEA) Assay for Glutathione S-transferase M3 (GSTM3) using HepaRG (AID 2283501). The settings on record: mRNA level, 48 h; actives raise or lower the signal. The essentials:
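Expression of GSTM3 is determined by qRT-PCR in human liver HepaRG cells treated 48 h with an 8-point half-log range from 100 uM in 0.5% DMSO.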
For `Oc1c(Cl)cc(Cl)cc1Cl`, the molecule was called inactive.

Regarding `O=C(O)C1(c2ccc3c(c2)OC[C@H](Cc2ccc(-c4ccccc4)cc2)[C@H]3O)CCCC1`, the molecule was called inactive.

As for `CC(C)(C)c1ccccc1O`, the molecule was called inactive.

`CC(C)O.CC(C)O.OCCN(CCO)CCO.OCCN(CCO)CCO.[Ti]`: the result was inactive.

Take `CN(C)C(=S)S`: the outcome was inactive.

Turning to `CCCCCCCCCCCCc1cccc(S(=O)(=O)O)c1`, the molecule was called inactive.

Take `Cc1cc(C)cc(C)c1`: the result was inactive.

With `N#Cc1cccnc1`, the result was inactive.

As for `COc1ccccc1N`, the molecule was classed as inactive.

With `Clc1cccc(Cl)c1Cl`, the outcome was inactive.

With `O=C(N[C@H]1CN2CCC1CC2)c1ccc2c(c1)OCCO2`, the call was inactive.

For the molecule `OCCN(CCO)CCO`, the outcome was inactive.

On to `Clc1cccc(Cl)c1`, for which the molecule was classed as inactive.

For the origin of these results see PubChem BioAssay (EPA / NIEHS).
